# Data as given in the supplement of paper PMC6555819.
# Tested on: PPARa:RXRa (NR concentration 270 nM, RXRa partner concentration 90 nM)
# Assay: PBM binding z-score (relative to random genomic background probes); higher = stronger binding; sequences stand for … in GC…GCGATTGACAGCGTAGAATGAAGG
# Procedure, shortened: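 Custom Agilent 4×180K protein-binding microarrays carried double-stranded probes. Their 34-nt variable regions held direct-repeat seeds, single-nucleotide variants, half-site ablations and random human genomic background sequences. Arrays were incubated 1 h with ligand-free nuclear receptor dimers in PBS pH 7.4, 2% milk, 0.02% Triton X-100, 1 mM DTT, 0.2 mg/mL BSA and 0.4 mg/ml salmon testes DNA. Antibodies against each partner (one per run) detected binding, and scanned fluorescence was regression-normalized. Binding z-scores use random background probes as reference.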
row,Sequence,PBM binding z-score
1,CGAACGAGGGCATGAGTTCATAGCAAATGCCGAT,3.24
2,GCTTGCAGGCCATTTGGGTCACTCAATGACGGGC,1.74
3,TGTCAAAGTTCAAACGTAACGTAAGTATCCACAC,5.43
4,TAGCCTAGGTCATCCAGGGGCCAGTATAGAAAGC,3.66
5,ATCACTAGGTAACAAGTTCAGTGAAAGAGAGGAC,1.94
6,ACTAGTTGGTCAGCAGAGGTCACACACAATTCGG,4.7
7,CATACAGGGTCAGCTAGGCCAGAGTGGGGACGGC,4.31
8,TCTTGCAGATCAACAGGAGGTTAAGAAAGATCGA,1.11
9,TCTGCTAGGTCAGTTGGTCTGCTAACGAGCTGCC,0.9
10,TCATATAGGTAAACAGGAGAAAGTCCGTAAGTTA,0.987
11,CGAACGAGCGCATGAGTTGATAGCAAATGCCGAT,-1.7
12,GCTTACGGGTCAAAGGTTTTAGCATGAATAGAAT,5.95
13,ACTTACGGGTCAACGAGGTTATATCACGCGTATA,5.82
14,CGAACGAGGGCATGAGTTGATATCAAATGCCGAT,1.59
15,TCTTGTAGATCAAAGGTTAAGAATGCCGAAGCCT,4.68
16,AGAGCGAGGGCAATGAGTTGATAGCACGGGTGGC,0.406
17,CTTACAGGGTCAGCTAGGCCAGAGTAGGGACGGC,4.25
18,TCATATACGTAAAGGTGAAAGTCGAACGATATGA,2.63
19,TCTGCTAGGTCAACGATGGTCAGCTGATCTGCTA,3.35
20,TAGCCTAGGTCAGATCGGGCTAGTATACGCTATA,1.73

row,Sequence,PBM binding z-score
1,ATCTCTAGGTAAAAGATCAGTGAATCCCGAGGAT,2.45
2,TAGCCTAGGTCATGGGCCATTATACCACGCGAAC,4.24
3,TGAATGAGGTTATAAGATCAGAGAACGTTGCAAA,2.62
4,CCTACTGGGCCACGAAAGGTCATTGTTTCAGTGA,4.61
5,CGAACTAGTTCATTGACAGGACAGTGAATAGTAA,0.375
6,CCAGACAGGTGAGAAGGTAACTCATCCTCGATTA,0.773
7,ATCGAAAGTTCGAGGTGAGTATAGAGAAAGGGAA,1.76
8,TTATATAGGTAATACAGGTGAAAGTCGGCATCTA,2.7
9,TCTATTAGTTGAAGGGCAAGCGACGAGTCCGTTT,1.04
10,TCTATTATTTGAAGGGCAACCGACGAGTCCGTTT,1.29
11,TCATATAGGTAAAAAGTGAAAGTCGGTGTGGTAA,2.62
12,TCTTGTAGATCAATAGAGGTTAAGACAGTGCGCT,1.98
13,TCTTGTAGATCAATAGAGGTTATGAAAGTGCGCT,1.9
14,GCGACTGGCGCATCAGCAGGTTACCATAACTTAA,-0.493
15,ATCTCTAGGTAACGATAGTTCAGTGAATGCAAAT,0.791
16,CCGACTGGGGCACGGTTACCATAACGCACAGCCA,0.346
17,CGAACGAGGGCATGAGTTGATTGCAAATGCCGAT,1.14
18,TCTCAGAGGACACGAAGGTCAGAGCTTTCCAGAG,2.07
19,TAGCCAAGGTCATGCGGGCCAGTATAGTGTCGGC,5.58
